Source: PubChem (National Center for Advancing Translational Sciences (NCATS))
Giardia kill: kills Giardia lamblia. Giardia lamblia trophozoite viability. 340,000 tested, 0.15% active. activity change, % at 7.66 µM, hits read low; in the data active = activity change below about -80%; inconclusive = between about -30% and that limit;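 note: parasites exposed to compound for two days anaerobically before the ATP read; % is set by controls: 0 for no effect and ±100 for the full control effect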
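Media and compound were dispensed first, then trophozoites at 100 cells/well; plates sat 48 hrs at 37 deg C without oxygen before ATP luminescence reagent was added and read after 15-30 min at room temperature.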
KB-V1 cytotox: KB-V1 MDR subline cytotoxicity; KB-V1 MDR cells viability, CellTiter-Glo, 72 h; Potency, µM (series often up to 46.1 µM), usual class: cytotoxic; 400,000 tested, 3.4% active; note: potency is the fitted concentration of half-maximal effect; % is set by controls: 0 for no effect and ±100 for the full control effect; nearly all actives have a fitted effect of over 60% in size
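qHTS viability screen in drug-selected KB-V1 MDR cells: 72 h compound treatment at 37 degrees C, ATP luminescence end point.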
MCF10A rereplic: DNA re-replication induction in MCF 10a cells | MCF 10A DNA re-replication, Hoechst nuclear intensity, 48 h | Potency, µM (doses to about 46.1 µM), for the others: top-dose activity, positive = re-replication, hits mostly activators | 350,000 tested, 2.9% active; note: potency is the fitted concentration of half-maximal effect; % of control where 0% means no effect; nearly all actives have a fitted effect of over 50% in size
ASM inhibitor: inhibitors of human secretory acid sphingomyelinase | P17405 | placental ASM, HMU-PC fluorogenic substrate, 60 min | Potency, µM (titrated, usually from 57.5 µM), for the others: top-dose activity change, negative = inhibition, most hits filed as inhibitors | 340,000 tested, 0.006% active | AID 504937; note: potency is the fitted concentration of half-maximal effect
Target sequence (P17405 47-631 limits assumed): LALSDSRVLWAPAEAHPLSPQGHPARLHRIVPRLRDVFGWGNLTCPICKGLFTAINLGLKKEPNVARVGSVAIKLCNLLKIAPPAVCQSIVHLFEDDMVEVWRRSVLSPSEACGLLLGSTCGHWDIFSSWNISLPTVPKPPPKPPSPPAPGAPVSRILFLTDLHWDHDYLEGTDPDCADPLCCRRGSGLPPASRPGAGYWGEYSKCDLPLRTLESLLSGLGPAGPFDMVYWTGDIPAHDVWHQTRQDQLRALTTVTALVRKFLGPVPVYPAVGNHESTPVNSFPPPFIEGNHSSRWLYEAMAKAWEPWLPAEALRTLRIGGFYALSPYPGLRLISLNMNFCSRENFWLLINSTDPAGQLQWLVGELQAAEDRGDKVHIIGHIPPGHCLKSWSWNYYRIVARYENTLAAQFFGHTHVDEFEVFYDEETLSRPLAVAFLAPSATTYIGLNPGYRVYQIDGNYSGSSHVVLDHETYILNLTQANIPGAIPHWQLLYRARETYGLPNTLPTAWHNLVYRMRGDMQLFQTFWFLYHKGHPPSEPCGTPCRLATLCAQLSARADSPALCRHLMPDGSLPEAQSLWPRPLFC
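Human placenta-derived ASM preincubated with compound 10 min at room temperature, then reacted with 9 uM (final) fluorogenic HMU-PC substrate for 60 min at 37 C. Stop solution raises pH to 10; fluorescence read at Ex 386/Em 447 nm.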
KB-3-1 tox: KB-3-1 parental cell cytotoxicity. KB-3-1 viability, CellTiter-Glo ATP luminescence, 72 h. Potency, µM (top dose mostly 46.1 µM), hits mostly cytotoxic. 400,000 tested, 1.4% active; note: potency is the fitted concentration of half-maximal effect; % is set by controls: 0 for no effect and ±100 for the full control effect; nearly all actives have a fitted effect of over 60% in size
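KB-3-1 cells, DMEM (no phenol red) + 10% FBS; compound by pin transfer, 72 h, 37 °C. Readout: CellTiter-Glo luminescence after 10 min. Data normalized, curve-fitted.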
SW480 rereplic: inducers of DNA re-replication in SW480 colon cancer cells. SW480 DNA re-replication, Hoechst DNA content imaging, 48 h. Potency, µM (titrated, usually from 46.1 µM), without a hit: at the highest dose re-replication activation, actives largely listed as activators. 340,000 tested, 1.8% active; note: potency is the fitted concentration of half-maximal effect; % of control where 0% means no effect; nearly all actives have a fitted effect of over 55% in size
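Image-based DNA-content assay: after two days of treatment, nuclei were labelled with the DNA dye Hoechst and imaged, and hits were compounds raising the count of nuclei showing high fluorescence intensity.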
* marks the source's active call; other numbers are inactive results; i = inactive; ? = inconclusive; nt = no result shown; ! = not active in a repeat. Only some compounds are listed: those with a hit (about 6.9% of all), similar ones and a draw of the others. Unless noted, calls come from the whole dose curve; as a rule, active = well fitted curve in the direction sought with a large enough effect; inconclusive = small, poorly fitted or top-dose-only effect, or another doubt; inactive = no such curve, though single readings can be large; an effect the other way counts as inactive or inconclusive.

SMILES | Giardia kill | KB-V1 cytotox | MCF10A rereplic | ASM inhibitor | KB-3-1 tox | SW480 rereplic
CCOC(=O)c1[nH]c(C)c(C(=O)OCC(=O)NCc2ccc(Cl)cc2)c1C | -2 | i | 0% | -2% | i | -2%
O=C1NC2(CCCCC2)OC12CCCCC2 | 11 | i | -4% | 2% | i | 1%
CCCCn1c(N)c(-c2nc3ccccc3s2)c2c([N+](=O)[O-])nn(CC)c(=O)c21 | 2 | ? | ? | -3% | i | -3%
COc1cc(CNCCCN2CCOCC2)c(Br)cc1OCC(=O)Nc1ccccc1C | -2 | i | 15µM* | 2% | i | ?
Cc1ccc(C(=O)NNC(=O)C2CCN(c3ncccn3)CC2)cc1 | 9 | i | 4% | 2% | ? | -18%
Cc1ccc(-c2noc(CCC(=O)NCCCN3CCN(c4cccc(Cl)c4)CC3)n2)cc1 | 5 | 16µM* | ? | -5% | 18µM* | ?
CCNC(=S)N(Cc1cccs1)Cc1cc2cc(OCC)ccc2[nH]c1=O | 16 | 12µM* | -6% | 10% | i | -5%
COc1cc(C(=O)NC(=S)N(CCc2ccccc2)CCc2ccccc2)cc(OC)c1OC | 0 | 2.3µM* | ? | -5% | ? | ?
Cc1cccc(-n2c(SCC(=O)NCc3ccco3)nnc2-c2ccco2)c1 | -16 | ? | -4% | 0% | i | -1%
CSc1ccc(CNC(=O)Cn2nc(N3CCN(c4ccccc4)CC3)ccc2=O)cc1 | nt | i | nt | nt | i | nt
O=C(COC(=O)c1cc([N+](=O)[O-])ccc1NCc1ccccc1Cl)NCC(F)(F)F | 17 | i | 21µM* | 2% | i | 0%
FC(F)(F)c1ccc(N2CCOCC2)c(Nc2nc3ccccc3n3cnnc23)c1 | -7 | ? | 23µM* | ? | ? | ?
O=C(Nc1nc(-c2ccccc2)cs1)C1CCCN(S(=O)(=O)c2ccccc2)C1 (centres undefined) | -9 | ? | 8.2µM* | -4% | i | ?
O=C(/C=C/c1ccc(Cl)cc1Cl)N(Cc1ccc(Cl)cc1)C1CCS(=O)(=O)C1 (centres undefined) | 9 | 5.8µM* | ? | -14% | ? | 0%
COCc1[nH]nc2c1C(c1ccnc3ccccc13)C(C#N)=C(N)O2 (centres undefined) | -2 | i | ? | 1% | i | 16µM*
Cc1c(/C=N/NC(=O)c2cc(=O)[nH]c(=O)[nH]2)c2ccccn2c1C(=O)c1ccccc1 | 6 | i | -4% | -13% | i | 4%
Cc1ccc(N(C(=O)Cn2nnc3ccccc32)C(C(=O)NC2CCCCC2)c2cn(C)nc2C)cc1 (centres undefined) | -4 | i | -5% | 3% | i | 1%
O=[N+]([O-])c1ccc(COc2ccc(-c3[nH]ncc3-c3ccc(Cl)cc3)c(O)c2)cc1 | 15 | i | 23µM* | -4% | i | ?
CCn1c2ccccc2c2cc(NC(=O)c3cccc([N+](=O)[O-])c3C)ccc21 | 3 | ? | 18µM* | -4% | ? | 10µM*
O=C(O)Cc1sc(Nc2ccccc2)nc1-c1cccs1 | 14 | i | 23µM* | 7% | i | ?
c1ccc(-c2cc(-c3nc4ccccc4[nH]3)c3ccccc3n2)cc1 | 16 | 16µM* | ? | 197% | 16µM* | -1%
COc1cc(C(=O)NCc2cccc3ccccc23)cc(Cl)c1OC | -11 | 18µM* | ? | -5% | i | 15%
Oc1cn2c(n1)Nc1ccc(Cl)c(Cl)c1C2 | nt | nt | 1% | nt | nt | 2%
Cc1cc(C)c(CN2CCC(CO)(CCOc3ccccc3)CC2)cc1C | -8 | i | ? | -3% | i | ?
Cc1ccc(S(=O)(=O)N(C)C)cc1NC(=O)C(C)OC(=O)C1CCCC1 (centres undefined) | 9 | i | -3% | 3% | i | -3%
SMILES | Giardia kill | KB-V1 cytotox | MCF10A rereplic | ASM inhibitor | KB-3-1 tox | SW480 rereplic
COc1ccc(C2CC(c3ccccc3)=NN2C(=O)COC(=O)c2cccc(S(=O)(=O)N3CCOCC3)c2)cc1 (centres undefined) | 8 | i | -1% | -4% | i | 5%
COc1ccc(CCN(C(=O)C(F)(F)F)C(C(=O)NC2CCCC2)c2cccs2)cc1OC (centres undefined) | -20 | 9.2µM* | -7% | -9% | i | 19%
CCOc1ccc(S(=O)(=O)Oc2ccc3ccccc3c2)cc1 | -1 | ? | ? | -1% | ? | -1%
Cc1oncc1C(=S)Nc1ccccc1 | 3 | i | 8.2µM* | -4% | i | 6.5µM*
CC(C)C[C@H](NC(=O)c1nc[nH]c1C(=O)N1CCN(C(=O)OC(C)(C)C)CC1)C(=O)OC(C)(C)C | 47 | i | ? | -2% | 5.8µM* | 16µM*
O=S(=O)(c1ccc(-c2ccon2)s1)N1CCOCC1 | 10 | i | 19% | -3% | i | 0.58µM*
CCOC(=O)c1c(NC(=O)COc2ccc(CC)cc2)sc2c1CCCC2 | nt | i | nt | nt | i | nt
CCC(=O)NCCC1CCc2ccc3c(c21)CCO3 (centres undefined) | nt | nt | 11% | nt | nt | 3%
COc1ccc(OCCCn2cc(/C=C3/C(=N)N4C=C(C)SC4=NC3=O)c3ccccc32)cc1 | -6 | 10µM* | 15% | 31% | i | -7%
CCOc1ccc(C2=C(C(C)=O)Sc3nnc(C)n3N2C(C)=O)cc1 | -14 | nt | nt | nt | nt | nt
CCN(CC)c1ccc(NS(=O)(=O)c2ccc(-c3cnc(C4CC4)o3)cc2)c(C)c1 | nt | i | nt | nt | i | nt
COc1ccccc1NC(=O)Cn1nnc(C(=O)NCc2cccs2)c1N | 6 | 5.8µM* | 1.2µM* | 6% | 2.1µM*! | ?
Cc1ccccc1C(=O)Nc1ccc2oc(-c3ccc(Cl)c(Cl)c3)nc2c1 | nt | ? | nt | nt | i | nt
O=C(CCC1N=C2c3ccccc3N=C(SCc3ccc(F)cc3)N2C1=O)NCc1ccco1 (centres undefined) | -7 | i | 6% | 3% | i | 0%
CC(=O)Nc1ccccc1NS(=O)(=O)c1ccccc1NO | 2 | nt | nt | nt | nt | nt
Cc1ccc(NC(=O)CSc2nnc(-c3cnccn3)n2Cc2ccco2)cc1 | -1 | 7.3µM* | 11% | -1% | i | -3%
